# Experimental data from the supplement of paper PMC6555819.
# Experiments:
# Assay in all cases: PBM binding z-score (relative to random genomic background probes); higher = stronger binding; sequences stand for … in GC…GCGATTGACAGCGTAGAATGAAGG
# [1] = test system: RARb homodimer (NR concentration 270 nM)
# Method in brief: (§1)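 Custom Agilent 4×180K protein-binding microarrays carried double-stranded probes. Their 34-nt variable regions held direct-repeat seeds, single-nucleotide variants, half-site ablations and random human genomic background sequences. Arrays were incubated 1 h with ligand-free nuclear receptor dimers in PBS pH 7.4, 2% milk, 0.02% Triton X-100, 1 mM DTT, 0.2 mg/mL BSA and 0.4 mg/ml salmon testes DNA. Antibodies against each partner (one per run) detected binding, and scanned fluorescence was regression-normalized. Binding z-scores use random background probes as reference.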
# [2] = test system: RARg:RXRa (NR concentration 270 nM, RXRa partner concentration 90 nM)
# Method in brief: as §1
# [3] = test system: RARg homodimer (NR concentration 270 nM)
# Method in brief: as §1
# [4] = test system: RXRa DBDmut IVT, anti-RXR (DBD mutation: RXRa K156A/R161A, NR concentration 90 nM)
# Method in brief: as §1
# [5] = test system: RXRa homodimer (NR concentration 180 nM)
# Method in brief: as §1
# [6] = test system: THRa:RXRa (NR concentration 90 nM, RXRa partner concentration 90 nM)
# Method in brief: as §1
# [7] = test system: THRa homodimer (NR concentration 90 nM)
# Method in brief: as §1
# [8] = test system: VDR homodimer (NR concentration 270 nM)
# Method in brief: as §1
Sequence,PBM binding z-score [1],PBM binding z-score [2],PBM binding z-score [3],PBM binding z-score [4],PBM binding z-score [5],PBM binding z-score [6],PBM binding z-score [7],PBM binding z-score [8]
GCTGCTAGGTCAACTAATGGTCAGCTAAAGCTCG,3.51,5.28,5.52,1.38,2.65,2.74,0.777,-0.0577
CCTTACGGGTCCCGAGGTTATAGCACGACGAGCG,0.515,0.416,0.388,-1.34,0.999,1.1,0.132,0.162
TCTAGTTGGTCACGGAGGTCACTCACGACGGGTA,4.12,4.23,4.31,1.24,3.96,3.23,2.26,2.93
ATCGAAAGGTCGTAGGTGAGTATACCCACCCGAA,2.79,4.48,3.9,1.21,5.28,2.5,0.0179,1.21
CGTCCAAGGTCAGCAGGTCAGTGATAGCGACGTG,5.02,6.25,7.22,2.59,5.26,3.84,2.31,1.75
CCTCGGAGGACAACGGGAGGTCAGAGCTGCCAGA,3.43,3.93,3.4,-0.419,1.76,3.04,1.32,1.08
CAAACTAGGTCAAGGTCAAAATCGGTTTGTGCCA,4.77,5.74,6.36,2.64,5.55,4.32,3.13,3.88
CCGGACAGGTGAGAAGGTAACTCAGCCTCGATTA,0.613,0.4,0.787,-0.0237,0.117,0.16,0.35,-0.222
ACTAGCAGGCCAAGTTTGGGTCACTCGAACAAAG,2.15,2.31,1.59,-0.0795,0.694,2.42,0.889,0.0508
ACAGACAGGTGATGAAGGTTACTCAGGCTATCAT,1.16,0.777,0.687,0.104,0.748,0.904,0.139,0.291
GCGACTGGGGCAAAGCAGTTTACCATAAGGTTGG,0.187,0.073,0.187,0.0079,-0.0226,0.718,-0.284,-0.185
ACTTACGGGTCAACGAGGTTATAACACGCGTATA,3.71,5.74,5.07,3.22,6.33,4.34,1.32,4.13
CTACAAAGGTGAACAAGGTCGTTGATTACTATTC,3.33,3.64,3.01,1.76,3.64,3.69,1.37,2.51
GCGACTGGGGCGTCAGCAGGTTACCATAACTTAA,0.457,0.162,-0.368,-0.119,0.154,0.661,-0.199,-0.488
AGCGAAAGGTCGACGAGGTGAGTATACACCGTTT,2.99,4.23,4.03,0.801,4.4,3.75,0.716,0.753
CCGACTGGGGCAGAAAGTTTACCATACCATCCGG,0.899,-0.0805,0.478,-0.44,-0.178,-0.72,-0.708,0.157
GTACCAAGGTGAATAGGTCGTTTATGAGTAGGCG,1.75,2.69,1.2,0.0866,2,1.95,0.576,0.299
CCGCCTGGGGCAAAGGTTACCATACTCAGTACGA,2.28,3.48,1.78,-0.0654,3.55,2.05,0.443,0.257
GGAACGGGGGCAAAGTTGATAGCATCTGTCGACG,2.04,3.72,2.45,3.44,3.61,2.65,0.962,3.49
TTACCAAGGTGATGGTCGTTGATCCCTCTGTAGA,0.0776,-0.376,-0.245,-0.261,0.284,0.769,0.35,-0.232
CCTCAAAGTTCAAGGTAACGTAACAGAAAGCAGC,4.13,5.48,6.39,4.29,4.44,3.32,1.79,3.65
GTACCAAGGTGAATGGGTCGTTGATGAGTAGGCG,1.33,1.28,0.93,-0.402,1.08,1.74,0.777,0.187
ATATGAAGGTTAAGGGTCATTCAGGTTGGTTCGC,4.38,5.3,3.81,2.14,7.12,3.95,1.5,4.67
AGTCAAAGTTCACTGGGTAACGTAAGATTCAGCT,3.82,5.43,5.94,4.4,4.47,1.92,-0.189,4.09
ATCGAAAGGTCGAGGTGAGAATAGAGAAAGGGAA,2.77,4.3,4.7,0.437,4.86,2.73,0.58,-0.0619
GCTCGGAGGACAAGGTCAAAGCTTTGTCCGTAGA,3.35,4.56,4.54,1.32,4.4,3.57,2.09,2.02
TCTAGTTGGTTAAAGGTCACACACTCGAAATGCG,5.19,6.13,5.53,2.21,6.72,4.02,2.69,2.78
CAAACTAGGTCACAGAGGTCTAAGTCCGTGCGTA,3.5,4.44,4.87,1.85,3.76,3.54,1.82,1.87
ATATTTAGGTTATCGGGTCATTCAGTTTGCGCAT,3.44,3.54,2.82,1.92,3.57,3.62,3.93,4.95
